High-throughput results (PubChem)
This is one part of a sample in which hits are shown more often than they occur.
RVFV N-RNA FP: blocks Rift Valley Fever Virus nucleoprotein binding to RNA; RVFV N-RNA binding, fluorescence polarization; active compounds read low; P21700; hit rate 0.1% among 20,000; % bound, % (test concentration not listed); in the data active means % bound below about 75%
Target sequence (P21700 whole entry, looked up): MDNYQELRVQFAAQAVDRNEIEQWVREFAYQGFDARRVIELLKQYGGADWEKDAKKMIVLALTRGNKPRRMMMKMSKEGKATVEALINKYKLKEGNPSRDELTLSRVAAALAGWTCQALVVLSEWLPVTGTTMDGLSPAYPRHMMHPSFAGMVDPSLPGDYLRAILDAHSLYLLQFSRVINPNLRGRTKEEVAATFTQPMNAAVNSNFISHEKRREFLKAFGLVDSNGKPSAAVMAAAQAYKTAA
Active calls of the source: *; ! = not active in a repeat.

SMILES	RVFV N-RNA FP
N#C/C(=C\C=C\c1ccco1)C(N)=S	70
CCCN1CCC2(CC1)C1CN(CCC)CC=C1C(C#N)=C(N)C2(C#N)C#N (configuration not stated)	54*
C[C@H](N)CN1CCc2ccc(Br)cc21	72*
Cc1cccc(NC(=O)c2cccc(C)c2)c1	87
CN(C)C(=O)Nc1ccc2c(c1)nnn2C	99
O=C(CC1S/C(=N/N=C/c2ccco2)NC1=O)Nc1ccc(Cl)cc1 (configuration not stated)	73*
CCN1CCC2(CC1)Oc1ccccc1C1CC(c3ccccc3)=NN12 (configuration not stated)	97
Clc1ccnc(-c2ccccc2)n1	93
Oc1ccc2nnc3c(Br)cnn3c2c1	41*
NC(CO)C(=O)NNCc1ccc(O)c(O)c1O (configuration not stated)	85
Cc1ccc(C(=O)CNC(=O)C2Cc3ccccc3C(=O)O2)cc1 (configuration not stated)	90
O=C(Cc1ccc(Cl)cc1)Nc1cccc(-c2ccc(N3CCOCC3)nn2)c1	94
Cc1ccc(CNC(=S)NCCCn2nccc2C)cc1	90
COc1ccc(Br)cc1-c1noc(C)n1	104
O=C(CN1C(=O)c2ccccc2C1=O)c1ccc(OC(F)F)cc1	109
O=C(NC(C(=O)NC1=NCCS1)C12CC3CC(CC(C3)C1)C2)C1CCCCC1 (configuration not stated)	96
C=CCN(CC=C)S(=O)(=O)c1ccc(C(=O)Nc2nnc(-c3cc(C)ccc3C)o2)cc1	94
CCc1ccc(NC2CC(=O)NC2=O)cc1 (configuration not stated)	95
CN=c1nc(-c2ccccc2)n(-c2ccccc2)s1	50*
CCSc1nnc(-c2ccccc2)n1-c1ccccc1	98
Cc1cc(-n2nc3ccccc3n2)c2oc(SCC(=O)NC(C)(C)C)nc2c1	98
O=C(O)CSc1nnc2n1-c1ccc(Cl)cc1NN2	56*
Oc1c(N=Nc2ccc3c(c2)OCO3)sc2nc3ccccc3n12	91
CC1(C)Cn2c(nnc2-c2ccccc2)S1	92
O=C(CSc1ccccc1)N/N=C/c1ccccc1O	89
SMILES	RVFV N-RNA FP
COc1ccc2c(c1)O/C(=C\c1cccc(OC(=O)N3CCOCC3)c1)C2=O	97
Cc1ccc(/C=C/C(=O)N2CCN(c3cccc(C)c3C)CC2)cc1	92
CCN1C(=O)CC(OC(C)=O)C1=O (configuration not stated)	92
CCNC(=O)CSCc1ccc(C)cc1	97
CC1CCN(Cc2c(F)cccc2F)CC1	99
NC(=O)C1(Nc2ccccc2)CCCCC1	96
O=C(CSc1nnnn1Cc1ccccc1)n1c2c(c3c1CCCC3)CCCC2	100
Cc1ccc(N2C(=O)c3cccc4c(N5CCN(C)CC5)ccc(c34)C2=O)c2cccnc12	55*
CC(CN(C)C)CN1c2ccccc2CCc2ccccc21 (configuration not stated)	94
Cc1ccc(C)n1-c1oc(-c2ccco2)c(-c2ccco2)c1C#N	94
COc1ccc(C(C)C)cc1S(=O)(=O)N1CCCC1	98
COc1ccc(F)cc1S(=O)(=O)Nc1ccc2c(c1)N(C(C)=O)CCC2	91
CSc1cccc(NC(=O)CN(Cc2ccccc2)S(C)(=O)=O)c1	96
COc1ccccc1C(=O)NC(C(C)C)C(C)C	100
Cc1cc(C)nc(NC(=O)C(C)N2C(=O)c3ccccc3S2(=O)=O)n1 (configuration not stated)	90
Cc1cc(C(=O)O/N=C(\N)CSc2ncccc2C(F)(F)F)no1	94
Clc1cccc(-n2ncc3c(SCCN4CCCCC4)ncnc32)c1	103
CCCSc1nnc2c(n1)OC(C)(C)Nc1ccccc1-2	109
O=C(O)c1ccc2c3c(cccc13)C(=O)N(c1ccccc1O)C2=O	97
O=P(CO)(c1ccc(Cl)cc1)c1ccc(Cl)cc1	96
O=C1C=CC(=O)C(c2ccc(C(=O)O)cc2)=C1	52*
CC1CCCCN1C(=O)Nc1c[nH]c2ccccc12 (configuration not stated)	89
CCOC(=O)c1cc(C#N)c(N2CCN(S(=O)(=O)c3ccccc3)CC2)nc1C(F)(F)F	95
CCN(CC)Cc1c(O)ccc2c1O/C(=C\c1ccc(C(=O)OC)cc1)C2=O	59
O=C(O)COc1ccc(C(=O)NCc2ccccc2)cc1	101
SMILES	RVFV N-RNA FP
Cc1ccsc1/C=N/N1CCN(Cc2ccc(Cl)cc2)CC1	95
OCC(O)CN=Cc1c(O)[nH]c2ccccc12 (configuration not stated)	92
CC[C@@]1(O)C(=O)OCc2c1cc1n(c2=O)Cc2cc3c(CN(C)C)c(O)ccc3nc2-1	44*
COc1ccccc1/C=C1\SC(N2CCN(c3ccccc3)CC2)=NC1=O	102
C=CCN1C(=O)C2(C(C#N)=C(N)Oc3ccccc32)c2c1c1ccccc1oc2=O (configuration not stated)	93
CC(C)C(=O)Nc1cccc(C(=O)Nc2ccccc2)c1	98
COC(=O)Nc1ccc(S(=O)(=O)C(F)F)cc1	91
Cc1ccc(C2c3c(oc4ccccc4c3=O)C(=O)N2Cc2ccco2)cc1 (configuration not stated)	108
CS(=O)(=O)Nc1cc(Cl)ccc1Oc1ccccc1	94
Cn1cnc2cc(NCc3ccco3)ccc21	100
Cc1ccc(S(=O)(=O)c2c[nH]c3ccccc3c2=O)cc1	90
CCN(CC)CCCC(C)Nc1c2ccc(Cl)cc2nc2ccc(OC)cc12 (configuration not stated)	34*
Clc1ccc2c(c1)NNc1nncn1-2	93
CC(C)COc1ccccc1OCC(C)C	95
CC(C)(C)C(=O)NC(=S)Nc1ccccc1	101
Cc1c(Cl)cccc1NC(=O)C1CC2CCCC(C1)C2=O (configuration not stated)	89
O=C(CN1CCCc2ccccc21)Nc1ccccc1	98
O=C(O)/C=C\C(=O)Nc1nn[nH]n1	91
Cc1ccc(NC(=O)c2ccco2)c(NC(=O)C(C)C)c1	99
CC1=C(C(N)=O)C(/C=C/c2ccccc2)n2ncnc2N1 (configuration not stated)	29*
O=C(c1ccccc1)N1CCN(c2ccc(NCC3CCCO3)nn2)CC1 (configuration not stated)	88
CN1CCN(CCC(=O)N/N=C/c2ccccc2)CC1	101
N#CCc1ccc(NC(=O)C2CCCCC2)cc1	100
CC1CCN(Cc2c(O)ccc3c2O/C(=C\c2ccccc2)C3=O)CC1	56*
Cc1cc(C)n(C2=NCCN2C=C(C#N)C#N)n1	99
Cc1ccc(C(CC(=O)N2CCOCC2)c2ccccc2)c(O)c1C (configuration not stated)	93
OC(Cn1cnc2ccccc21)Cn1c2ccccc2c2ccccc21 (configuration not stated)	85
CCn1nnc2c(N3c4ccccc4CC3C)ncnc21 (configuration not stated)	95
